Values joined by “and” are separate entries in the source; they are usually repeats but may differ in a detail not shown here. Equal values may be shown once. Where a name gives a salt, the structure may show the parent alone.
Key:
Experiment in all cases: cell viability relative to vehicle control; higher = less cytotoxic
Conditions in all cases: 10 µM
K562 = system: K562
In short: (§1)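 CRISPR-edited SRSF2 P95 mutant and isogenic wild-type clones of four leukaemia lines were screened against Selleck bioactive, kinase and epigenetic probe libraries, with identity-inconsistent compounds removed. Compounds were acoustically dispensed into 384-well plates at a single 10 µM dose, with 2000 cells in 50 µL medium per well. After 48 h, supernatant was removed and CellTiter-Glo luminescence was read. Viability was expressed as percent of the on-plate DMSO vehicle control, analysed in Genedata Screener.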

MARIMO = system: MARIMO
In short: as §1

MOLM14 = system: MOLM14
In short: as §1

OCI-AML2 = system: OCI-AML2
In short: as §1

| Structure (SMILES) | cell viability (K562; SRSF2 genotype: SRSF2 P95H/wt) | cell viability (K562; SRSF2 genotype: SRSF2 wt/wt) [%] | cell viability (MARIMO; SRSF2 genotype: SRSF2 P95H/wt) [%] | cell viability (MARIMO; SRSF2 genotype: SRSF2 wt/wt) [%] | cell viability (MOLM14; SRSF2 genotype: SRSF2 P95H/wt) [%] | cell viability (MOLM14; SRSF2 genotype: SRSF2 wt/wt) [%] | cell viability (OCI-AML2; SRSF2 genotype: P95H/wt) [%] | cell viability (OCI-AML2; SRSF2 genotype: wt/wt) [%] |
| --- | --- | --- | --- | --- | --- | --- | --- | --- |
| O=c1c(-c2ccc(O)cc2)coc2cc(O[C@@H]3O[C@H](CO)[C@@H](O)[C@H](O)[C@H]3O)ccc12 [Daidzin] | 94.3% and 101% | 96.3 | 91.7 | 104 | 98 | 104 | 93.5 | 98.4 |
| COc1ccc(/C=C/c2cc(OC)cc(=O)o2)cc1 [Yangonin] | 108% and 102% | 104 | 97.7 | 99.3 | 115 | 114 | 94.1 | 98.2 |
| CC[C@H](C)C(=O)O[C@H]1C[C@H](O)C=C2C=C[C@H](C)[C@H](CC[C@@H](O)C[C@@H](O)CC(=O)O)[C@H]21 [Pravastatin sodium] | 103% and 97.3% | 92.3 | 95.2 | 103 | 104 | 102 | 91 | 105 |
| N#C/C(=C(/N)Sc1ccc(N)cc1)c1ccccc1C(F)(F)F | 85.3% and 90.9% | 85.1 | 54 | 46.4 | 82.4 | 91.5 | 67.7 | 61.3 |
| OC1OC[C@@H](O)[C@@H](O)[C@@H]1O (stereo partly drawn) [D(-)-Arabinose] | 111% and 100% | 118 | 110 | 109 | 100 | 111 | 116 | 117 |
| Cc1nnc(NS(=O)(=O)c2ccc(N)cc2)s1 [Sulfamethizole (Proklar)] | 109% and 97.9% | 104 | 107 | 106 | 100 | 107 | 108 | 111 |
| C=CC(=O)Nc1cccc(Sc2nc(Nc3ccc(N4CCN(C)CC4)cc3)ncc2Cl)c1 | 12.7% and 13.8% | 13.8 | 0.51 | 9.17 | 0.08 | 0.12 | 0.11 | 0.45 |
| COc1cc2nccc(Oc3ccc(NC(=O)C4(C(=O)Nc5ccc(F)cc5)CC4)cc3)c2cc1OC [Cabozantinib malate] | 21% and 29.7% | 23.6 | 67.3 | 87.3 | 6.23 | 7.8 | 23.3 | 27.8 |
| C=C1C2CCC3C2C(C)(C)CCCC13C (single isomer, unassigned; (+)) [(+)-Longifolene] | 105% and 104% | 110 | 96.6 | 107 | 103 | 106 | 103 | 115 |
| CN1CC[C@H](c2c(O)cc(O)c3c(=O)cc(-c4ccccc4Cl)oc23)[C@H](O)C1 [Flavopiridol (Alvocidib)] | 6.41% and 17.6% | 8.24 | 10.4 | 4.67 | 3.1 | 0.32 | 4.93 | 15.2 |
| OCCn1cc(-c2cnc3nnn(Cc4ccc5ncccc5c4)c3n2)cn1 | 96.9% and 99.3% | 104 | 105 | 102 | 99.4 | 100 | 97.9 | 97.9 |
| COc1cc(S(=O)(=O)O)ccc1O [Sulfogaiacol] | 106% and 109% | 113 | 108 | 112 | 107 | 104 | 117 | 105 |
| Cc1ncc(NC(=O)c2cccc(C(F)(F)F)c2)cc1-c1cnc(OC2CCOCC2)c(N2CCOCC2)c1 | 61.6% and 73.4% | 71.2 | 41.2 | 40.3 | 48.2 | 40.7 | 30.6 | 39 |
| O=C(c1cccc(Cl)c1F)N1CCN(Cc2cccc(Nc3nccs3)n2)CC1 | 44.2% and 57.2% | 56.6 | 87.8 | 91.5 | 54.9 | 71.4 | 35.6 | 44.1 |
| NCCc1c[nH]cn1 [Histamine 2HCl] | 99% and 106% | 105 | 96.7 | 96.1 | 69 | 82.3 | 110 | 88.3 |
| OC[C@H]1O[C@H](OC[C@H]2O[C@H](OC[C@H]3O[C@H](O[C@]4(CO)O[C@H](CO)[C@@H](O)[C@@H]4O)[C@H](O)[C@@H](O)[C@@H]3O)[C@H](O)[C@@H](O)[C@H]2O)[C@H](O)[C@@H](O)[C@H]1O [Stachyose] | 106% and 100% | 99.7 | 102 | 109 | 97.3 | 105 | 94.5 | 93.5 |
| NCC(=O)Nc1ccc(-n2nc(C(F)(F)F)cc2-c2ccc3c(ccc4ccccc43)c2)cc1 | 0.38% and 0.39% | 0.29 | 0.31 | 0.5 | 0.18 | 0.22 | 0.19 | 0.23 |
| CCC(=O)OCC(=O)[C@@]1(OC(=O)CC)[C@@H](C)C[C@H]2[C@@H]3CCC4=CC(=O)C=C[C@]4(C)[C@@]3(F)[C@@H](O)C[C@@]21C [Betamethasone Dipropionate (Diprolene)] | 96.7% and 103% | 98.8 | 106 | 109 | 94.5 | 96 | 113 | 120 |
| CC(=O)OC/C=C(\C)CCC=C(C)C [Geranyl acetate] | 102% and 95.2% | 107 | 104 | 112 | 99.2 | 111 | 97.2 | 103 |
| COc1c(N2C[C@@H]3CCCN[C@@H]3C2)c(F)cc2c(=O)c(C(=O)O)cn(C3CC3)c12 [Moxifloxacin] | 94.1% and 92.9% | 90.2 | 93.9 | 99.8 | 95.3 | 96.4 | 86.8 | 90.4 |
| CC(C)(O)CC[C@@H](O)[C@](C)(O)[C@H]1CC[C@@]2(O)C3=CC(=O)[C@@H]4C[C@@H](O)[C@@H](O)C[C@]4(C)[C@H]3CC[C@]12C [20-Hydroxyecdysone] | 104% and 98.5% | 102 | 109 | 107 | 106 | 106 | 101 | 111 |
| CC(=O)O/N=C1/C(c2c(O)[nH]c3cc(Br)ccc23)=Nc2ccccc21 [BIO-acetoxime] | 32.5% and 23.4% | 25.4 | 82.2 | 88.4 | 33.1 | 24.4 | 73.2 | 76.2 |

| Structure (SMILES) | cell viability (K562; SRSF2 genotype: SRSF2 P95H/wt) | cell viability (K562; SRSF2 genotype: SRSF2 wt/wt) [%] | cell viability (MARIMO; SRSF2 genotype: SRSF2 P95H/wt) [%] | cell viability (MARIMO; SRSF2 genotype: SRSF2 wt/wt) [%] | cell viability (MOLM14; SRSF2 genotype: SRSF2 P95H/wt) [%] | cell viability (MOLM14; SRSF2 genotype: SRSF2 wt/wt) [%] | cell viability (OCI-AML2; SRSF2 genotype: P95H/wt) [%] | cell viability (OCI-AML2; SRSF2 genotype: wt/wt) [%] |
| --- | --- | --- | --- | --- | --- | --- | --- | --- |
| NC(=O)Cc1c[nH]c2ccccc12 [Indole-3-acetamide] | 97.9% and 97.4% | 107 | 98 | 100 | 92.9 | 103 | 107 | 115 |
| Cn1c(=O)cc(N2CCC[C@@H](N)C2)n(Cc2cc(F)ccc2C#N)c1=O [Trelagliptin] | 100% and 93.3% | 92.1 | 96.8 | 101 | 98.3 | 99.2 | 100 | 102 |
| COc1ccc([C@@H]2OC[C@H]3[C@@H]2CO[C@@H]3c2ccc3c(c2)OCO3)cc1OC [Fargesin] | 87.8% and 91.3% | 92.7 | 84.8 | 86 | 97.2 | 94.5 | 88.6 | 80.4 |
| CC(=O)SCC(Cc1ccccc1)C(=O)NCC(=O)OCc1ccccc1 (centres undefined) [Racecadotril (Acetorphan)] | 108% and 106% | 103 | 98.3 | 99 | 106 | 105 | 118 | 102 |
| Cn1c(=O)c(Oc2ccc(F)cc2F)cc2cnc(NC(CCO)CCO)nc21 | 91.7% and 92.6% | 90.4 | 98.9 | 97.2 | 92.2 | 99.8 | 96.2 | 92.2 |
| O=C(NNc1ccccc1)c1ccncc1 | 82.8% and 97.5% | 77.1 | 91.1 | 101 | 93.5 | 89.5 | 92.7 | 97.9 |
| O=C(CCCCc1ccc2c(c1)OCO2)N1CCCCC1 [Tetrahydropiperine] | 91.7% and 93.2% | 97.2 | 88.6 | 102 | 89.8 | 93.9 | 85 | 88.3 |
| CCOC(=O)NCCCC(=O)NCCc1ccccc1 | 102% and 97.9% | 98.8 | 105 | 109 | 100 | 105 | 108 | 106 |
| O=C(O)Cc1ccc(O)cc1 [4-Hydroxyphenylacetic acid] | 100% and 101% | 101 | 96.8 | 104 | 95.7 | 101 | 95.5 | 108 |
| COc1ccc(CCNCC(O)COc2cccc(C)c2)cc1OC (centres undefined) [Bevantolol hydrochloride] | 92.7% and 89.9% | 88.2 | 82.8 | 93.4 | 90.6 | 91.2 | 81.8 | 84.8 |
| CC(=O)c1ccc2c(c1)c1cc(C(C)=O)ccc1n2CCNC(C)C | 5.79% and 17.9% | 9.91 | 5.2 | 2.54 | 2.29 | 0.66 | 4.6 | 20.6 |
| C#CCN[C@@H]1CCc2ccccc21 [Rasagiline mesylate] | 98% and 105% | 101 | 105 | 106 | 99.4 | 104 | 108 | 107 |
| Nc1ccn([C@@H]2O[C@H](CO)[C@@H](O)C2(F)F)c(=O)n1 [Gemcitabine (Gemzar)] | 89% and 104% | 101 | 21.3 | 24.4 | 4.86 | 1.1 | 7.55 | 8.99 |
| Cn1cc(/C=C/C(=O)c2cccc(F)c2)cc1/C=C/C(=O)NO | 90.3% and 97.5% | 99.5 | 61.5 | 72.4 | 70.1 | 64.5 | 59.5 | 65.3 |
| Cc1nccn1CC1CCc2c(c3ccccc3n2C)C1=O (centres undefined) [Ondansetron hydrochloride (Zofran)] | 96.1% and 89.4% | 93.8 | 88.4 | 95.6 | 102 | 98.9 | 95.5 | 101 |
| Oc1ccc2c(c1)OC[C@H]1c3cc4c(cc3O[C@@H]21)OCO4 [Maackiain] | 82.8% and 87.4% | 79.4 | 80 | 83.8 | 90.7 | 85.4 | 82.3 | 84.6 |
| CCOC(=O)C1=C(COCCN)NC(C)=C(C(=O)OC)C1c1ccccc1Cl (centres undefined) [Amlodipine (Norvasc)] | 83% and 92.4% | 84.4 | 73.8 | 78.3 | 53.3 | 62.5 | 38.9 | 50 |
| COc1cc2c(cc1O)C[C@H]1c3cc(O)c(OC)cc3CC[N+]1(C)C2 (some centres undefined) [Phellodendrine chloride] | 92.6% and 101% | 98.5 | 100 | 95.6 | 103 | 95.9 | 96.7 | 102 |
| CCN(CC)CCOCCOC(=O)C1(c2ccccc2)CCCC1 [Pentoxyverine Citrate] | 98.4% and 105% | 108 | 92.9 | 104 | 96.4 | 104 | 112 | 97 |
| COc1ccccc1OCC(O)COC(N)=O (centres undefined) [Methocarbamol (Robaxin)] | 99.3% and 104% | 107 | 94.9 | 106 | 109 | 104 | 98.4 | 106 |
| OC[C@H]1O[C@@](CO)(O[C@H]2O[C@H](CO)[C@@H](O)[C@H](O)[C@H]2O)[C@@H](O[C@H]2O[C@H](CO)[C@@H](O)[C@H](O)[C@H]2O)[C@@H]1O [Melezitose] | 107% and 99.6% | 104 | 99 | 111 | 102 | 104 | 96.3 | 114 |
